PubChem BioAssay (Tox21)
Records with an inconclusive call do not appear. The source made the active and inactive calls. Unless noted, calls follow the shape of the full dose curve.

Assays:
[1] = Nuclear factor erythroid 2-related factor 2/antioxidant responsive element (Nrf2/ARE) small molecule agonists: qHTS cell viability counter screen in human keratinocytes (AID 1919968; active = well fitted curve in the direction sought with a large enough effect in the repeat runs; an effect the other way counts as inactive or inconclusive; also: nearly all actives have a fitted effect of over 55% in size)
Method in brief: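 Fluorescence read-out from CellTiter-Fluor after 1 h at 37 C. Wells held HaCaT-derived ARE-luciferase reporter cells (1,500/well) treated 23 h with DMSO-dissolved compounds. Run in the same wells as the luciferase agonist read.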

[2] = Nuclear factor erythroid 2-related factor 2/antioxidant responsive element (Nrf2/ARE) small molecule agonists: luciferase reporter gene qHTS assay in human keratinocytes (AID 1919969); also: nearly all actives have a fitted effect of over 35% in size
[3] = target: Gonadotropin-releasing hormone receptor (Homo sapiens) (UniProt P30968); experiment: Human gonadotropin-releasing hormone receptor (GnRHR) small molecule agonists, calcium flux assay in GnRHR-HEK293 cells (AID 1920063); also: nearly all actives have a fitted effect of over 35% in size
Method in brief: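 Calcium-dye fluorescence, Ex/Em=480/540, recorded every 1 sec over 3 min after compound addition to GnRHR-HEK293 cells. Cells had been seeded 18 hours earlier and dye-loaded for 1 hour at 37 C. Fifteen concentrations, triplicates.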

[4] = target: KiSS-1 receptor (Homo sapiens) (UniProt Q969F8); experiment: Human kisspeptin (KISS1R) small molecule agonists, calcium flux assay in KISS1R-HEK293 cells (AID 1920064; active = well fitted curve in the direction sought with a large enough effect in the repeat runs; an effect the other way counts as inactive or inconclusive)
Method in brief: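 Calcium flux read-out: kinetic fluorescence at Ex/Em=480/540, 1 s intervals over 3 min, after pin-tool compound addition to dye-loaded KISS1R-HEK293 cells. Fifteen concentrations, triplicates.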

[5] = G protein-coupled receptor (GPCR) small molecule agonists, calcium flux assay: HEK293 wild type cell line counter screen (AID 1920065)
Method in brief: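 Agonist mode; 18 h seeding at 37 C, 1 h dye load at 37 C; compounds pinned from DMSO, ATP as positive control; kinetic fluorescence 480/540 nm, 3 min, 1 s reads; 15 concentrations, triplicate.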

[6] = p53 small molecule agonists, cell-based qHTS assay with human liver microsomes (AID 1963577)
Method in brief: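 Compounds act here after metabolic activation: human liver microsomes and NADPH, both at 0.5 mg/mL final, were co-added to p53RE-bla cells. Incubation ran 16 h at 37 C, followed by LiveBLAzer detection.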

[7] = p53 small molecule agonists, cell-based qHTS assay with human liver microsomes: qHTS cell viability counter screen (AID 1963579); also: nearly all actives have a fitted effect of over 45% in size
Method in brief: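 Cells carrying the p53 response-element beta-lactamase reporter are treated for 16 h at 37 C with test compounds in the presence of human liver microsomes and NADPH (both 0.5 mg/mL final); ATP-based CellTiter-Glo luminescence then reports viability.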

[8] = p53 small molecule agonists, cell-based qHTS assay with rat liver microsomes: qHTS cell viability counter screen (AID 1963580); also: nearly all actives have a fitted effect of over 45% in size
Method in brief: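 After the beta-lactamase ratio was read, CellTiter-Glo was added to the same wells and luminescence measured at 30 min; cells had been treated 16 h at 37 C with compounds, rat liver microsomes and NADPH (0.5 mg/mL final each).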

[9] = p53 small molecule agonists, cell-based qHTS assay: qHTS cell viability counter screen (AID 1963581); also: nearly all actives have a fitted effect of over 45% in size
Method in brief: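 Cytotoxicity read-out: ATP-based luminescence (CellTiter-Glo, 30 min RT) measured in the same wells as the p53 reporter assay, HCT-116 p53RE-bla cells, 16 h compound exposure at 37 C.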

[10] = target: 5-hydroxytryptamine receptor 2A (Homo sapiens) (UniProt P28223); experiment: 5-hydroxytryptamine receptor 2A (HTR2A) small molecule antagonists, cell-based qHTS assay (AID 1963586); also: nearly all actives have a fitted effect of over 45% in size; also: potency is read from the fitted curve at half-maximal effect
Method in brief: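 CHO cells stably expressing human HTR2A were plated for 18 h at 37 C, then loaded with calcium dye for 1 h. Compounds were preincubated 5 min at room temperature before DOI (4 nM solution) was added. Kinetic fluorescence was read for 3 min.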

[11] = target: 5-hydroxytryptamine receptor 2A (Homo sapiens) (UniProt P28223); experiment: 5-hydroxytryptamine receptor 2A (HTR2A) small molecule agonists, cell-based qHTS assay (AID 1963587); also: nearly all actives have a fitted effect of over 30% in size
Method in brief: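 CHO cells stably expressing human HTR2A, plated 18 h, loaded with calcium dye 1 h at 37 C. Agonist mode: compounds added and intracellular calcium fluorescence recorded kinetically for 2 min at 1 sec intervals.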

[12] = target: Muscarinic acetylcholine receptor M1 (Homo sapiens) (UniProt P11229); experiment: Cholinergic receptor muscarinic 1 (CHRM1) small molecule antagonists, cell-based qHTS assay (AID 1963588); also: nearly all actives have a fitted effect of over 40% in size
Method in brief: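 Compounds were tested at 15 concentrations in three independent runs. Dye-loaded CHRM1-CHO cells were exposed 5 min at room temperature before stimulation by acetylcholine added at 50nM. Intracellular calcium was read kinetically on FDSS for 3 min.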

[13] = target: Muscarinic acetylcholine receptor M1 (Homo sapiens) (UniProt P11229); experiment: Cholinergic receptor muscarinic 1 (CHRM1) small molecule agonists, cell-based qHTS assay (AID 1963589); also: nearly all actives have a fitted effect of over 35% in size
Method in brief: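 Calcium flux read-out: kinetic fluorescence at 1 sec intervals after pin-tool compound addition to dye-loaded CHRM1-CHO cells (human M1). Agonist mode; 15 concentrations tested in triplicate independent runs.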

[14] = cAMP Responsive Elements (CRE) small molecule agonists, cell-based qHTS assay (AID 1963590)
Method in brief: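 Beta-lactamase reporter readout: LiveBLAzer B/G FRET substrate, 2 h at room temperature, added after 3 h compound treatment of CRE-bla HEK 293T cells at 37 C/5% CO2.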

[15] = target: D(2) dopamine receptor (Homo sapiens) (UniProt P14416); experiment: Dopamine D2 receptor (DRD2) small molecule agonists, cell-based qHTS assay (AID 1963594); also: nearly all actives have a fitted effect of over 35% in size
Method in brief: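 HEK293 cells stably expressing human DRD2, pre-treated with PDE inhibitor Ro20-1724 (0.1 mM final) and compound 10 min at room temperature, then stimulated with NKH477 (200nM […]) for 30 min. cAMP read by HTRF (665/620 nm).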

[16] = target: D(2) dopamine receptor (Homo sapiens) (UniProt P14416); experiment: Dopamine D2 receptor (DRD2) small molecule antagonists, cell-based qHTS assay (AID 1963595; active = well fitted inhibition curve with a large enough effect in the signal ratio in the repeat runs, with a control signal flat; the % refers to the signal ratio)
Method in brief: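 Stable D2 receptor HEK293 line, 24 h after seeding. Compound preincubated 10 min, then quinpirole (12 nM) with forskolin analogue NKH477 (200 nM), 30 min, room temperature. Detection by time-resolved FRET of cAMP.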

[17] = p53 small molecule agonists, cell-based qHTS assay (AID 1963582; active = well fitted activation curve with a large enough effect in the signal ratio in the repeat runs, not every such curve was filed as active; the % refers to the signal ratio)
Method in brief: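 Fluorescence intensity read-out of a beta-lactamase reporter under a p53 response element. Cells were exposed to DMSO-dissolved compounds for 16 h at 37 C, then developed with FRET substrate for 2 h at RT.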

[18] = cAMP Responsive Elements (CRE) small molecule antagonists, cell-based qHTS assay (AID 1963591; active = well fitted inhibition curve with a large enough effect in the signal ratio in the repeat runs, not every such curve was filed as active; the % refers to the signal ratio)
Method in brief: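 HEK293T CRE-bla; 18 h preincubation; compound pin-transfer; NKH477 0.25 uM final, 3 h, 37 C; LiveBLAzer FRET substrate 2 h RT.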

[19] = target: Beta-2 adrenergic receptor (Homo sapiens) (UniProt P07550); experiment: Adrenergic beta2 receptor (ADRB2) small molecule antagonists, cell-based qHTS assay (AID 1963592); also: series mostly up to about 92 µM; nearly all actives have a fitted effect of over 50% in size
Method in brief: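 Assay format: CHO-ADRB2 cells, 18-20hr seeding at 37C/5% CO2, then compound plus 1nM isoproterenol agonist mix for 0.5hr RT. Homogeneous time-resolved fluorescence cAMP detection after 1hr, expressed as 665/615 nm ratio.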
% is scaled to controls: 0 for no effect and ±100 for the full control effect.

Sequence of Muscarinic acetylcholine receptor M1 (Homo sapiens) (P11229 whole entry, looked up): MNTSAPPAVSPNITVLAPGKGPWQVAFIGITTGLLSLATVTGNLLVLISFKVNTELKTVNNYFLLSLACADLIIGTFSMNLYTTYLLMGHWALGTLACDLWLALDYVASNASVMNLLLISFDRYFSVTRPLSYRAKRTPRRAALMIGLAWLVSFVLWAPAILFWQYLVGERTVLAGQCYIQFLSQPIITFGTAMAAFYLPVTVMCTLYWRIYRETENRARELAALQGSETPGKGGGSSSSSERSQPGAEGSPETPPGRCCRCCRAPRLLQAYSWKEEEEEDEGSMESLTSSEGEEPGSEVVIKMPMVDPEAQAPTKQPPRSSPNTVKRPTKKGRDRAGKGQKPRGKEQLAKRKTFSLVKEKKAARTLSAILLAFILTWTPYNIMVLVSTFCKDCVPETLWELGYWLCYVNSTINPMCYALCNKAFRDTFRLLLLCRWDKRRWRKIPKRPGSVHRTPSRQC
Sequence of Gonadotropin-releasing hormone receptor (Homo sapiens) (P30968 whole entry, looked up): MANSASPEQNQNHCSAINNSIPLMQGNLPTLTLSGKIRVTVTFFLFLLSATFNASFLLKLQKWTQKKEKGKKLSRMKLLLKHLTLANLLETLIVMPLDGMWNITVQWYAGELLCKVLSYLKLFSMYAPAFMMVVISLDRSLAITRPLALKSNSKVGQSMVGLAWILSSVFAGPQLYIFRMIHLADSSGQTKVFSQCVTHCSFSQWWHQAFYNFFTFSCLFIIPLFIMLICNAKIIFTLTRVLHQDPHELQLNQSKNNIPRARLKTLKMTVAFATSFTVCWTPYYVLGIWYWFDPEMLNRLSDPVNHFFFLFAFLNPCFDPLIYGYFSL
Sequence of Beta-2 adrenergic receptor (Homo sapiens) (P07550 whole entry, looked up): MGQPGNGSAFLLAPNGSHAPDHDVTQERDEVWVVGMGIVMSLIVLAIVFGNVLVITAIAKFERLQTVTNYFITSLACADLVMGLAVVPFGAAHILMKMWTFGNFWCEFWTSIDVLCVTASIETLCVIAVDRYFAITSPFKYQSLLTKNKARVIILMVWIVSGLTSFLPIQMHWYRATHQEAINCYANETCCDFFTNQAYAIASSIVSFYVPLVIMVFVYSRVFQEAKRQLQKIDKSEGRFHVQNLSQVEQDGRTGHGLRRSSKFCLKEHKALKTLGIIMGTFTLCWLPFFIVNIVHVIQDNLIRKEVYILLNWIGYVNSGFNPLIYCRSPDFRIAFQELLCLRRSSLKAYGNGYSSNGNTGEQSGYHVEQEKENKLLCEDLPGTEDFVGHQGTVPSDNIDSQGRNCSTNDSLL
Sequence of 5-hydroxytryptamine receptor 2A (Homo sapiens) (P28223 whole entry, looked up): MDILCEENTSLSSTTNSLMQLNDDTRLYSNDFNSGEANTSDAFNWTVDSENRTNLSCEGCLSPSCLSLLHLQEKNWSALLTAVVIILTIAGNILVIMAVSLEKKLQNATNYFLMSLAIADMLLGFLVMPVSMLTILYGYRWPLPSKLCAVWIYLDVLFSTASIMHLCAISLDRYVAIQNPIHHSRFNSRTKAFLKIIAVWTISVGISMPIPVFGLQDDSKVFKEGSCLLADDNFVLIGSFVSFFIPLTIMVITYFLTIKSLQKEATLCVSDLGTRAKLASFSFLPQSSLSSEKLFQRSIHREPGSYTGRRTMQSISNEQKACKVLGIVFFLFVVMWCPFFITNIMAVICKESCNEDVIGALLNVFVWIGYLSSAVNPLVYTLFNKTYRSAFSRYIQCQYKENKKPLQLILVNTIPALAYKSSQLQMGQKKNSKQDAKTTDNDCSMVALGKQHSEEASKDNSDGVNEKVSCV
Sequence of D(2) dopamine receptor (Homo sapiens) (P14416 whole entry, looked up): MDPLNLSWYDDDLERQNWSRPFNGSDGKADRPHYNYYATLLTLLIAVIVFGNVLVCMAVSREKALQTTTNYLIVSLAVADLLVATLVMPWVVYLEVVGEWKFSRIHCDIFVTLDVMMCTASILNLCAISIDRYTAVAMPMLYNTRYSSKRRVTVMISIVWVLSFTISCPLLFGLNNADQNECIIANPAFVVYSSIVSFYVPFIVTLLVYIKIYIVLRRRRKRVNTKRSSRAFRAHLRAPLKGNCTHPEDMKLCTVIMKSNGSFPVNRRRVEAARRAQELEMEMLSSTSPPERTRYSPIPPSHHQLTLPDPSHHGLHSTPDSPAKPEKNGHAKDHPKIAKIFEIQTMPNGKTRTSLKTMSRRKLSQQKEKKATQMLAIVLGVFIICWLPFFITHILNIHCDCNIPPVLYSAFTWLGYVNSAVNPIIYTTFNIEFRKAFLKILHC
Sequence of KiSS-1 receptor (Homo sapiens) (Q969F8 whole entry, looked up): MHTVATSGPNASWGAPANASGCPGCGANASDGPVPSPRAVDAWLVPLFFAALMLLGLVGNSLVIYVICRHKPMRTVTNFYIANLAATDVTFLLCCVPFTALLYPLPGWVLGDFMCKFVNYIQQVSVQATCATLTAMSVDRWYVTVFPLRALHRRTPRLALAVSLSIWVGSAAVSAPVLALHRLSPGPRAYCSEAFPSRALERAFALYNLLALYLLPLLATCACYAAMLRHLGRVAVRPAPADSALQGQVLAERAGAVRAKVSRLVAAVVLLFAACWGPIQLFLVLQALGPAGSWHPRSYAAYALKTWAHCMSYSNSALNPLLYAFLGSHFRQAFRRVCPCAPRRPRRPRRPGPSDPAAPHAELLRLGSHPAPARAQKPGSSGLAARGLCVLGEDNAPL

CC1=CC[C@H](C(C)C)C=C1
inactive: Potency [1] | Potency [2] | Potency [3] | outcome [4] | outcome [5] | Potency [6] | Potency [7] | Potency [8] | Potency [9] | Potency [10] | Potency [11] | Potency [12] | Potency [13] | Potency [14] | Potency [15] | Potency [16]

Cc1cc2c(cc1S(N)(=O)=O)S(=O)(=O)CCC2
inactive: Potency [1] | Potency [2] | Potency [3] | outcome [4] | outcome [5] | Potency [6] | Potency [7] | Potency [8] | Potency [9] | Potency [17] | Potency [11] | Potency [12] | Potency [14] | Potency [18] | Potency [19] | Potency [15] | Potency [16]

CC(C)COC(=O)c1ccccc1
inactive: Potency [1] | Potency [2] | Potency [3] | outcome [4] | outcome [5] | Potency [6] | Potency [7] | Potency [8] | Potency [9] | Potency [17] | Potency [10] | Potency [11] | Potency [12] | Potency [13] | Potency [14] | Potency [18] | Potency [15] | Potency [16]

O=C(CCN1CCN2CCCC2C1)N1c2ccccc2Sc2ccc(Cl)cc21 (centres undefined)
active: Potency [10] 8.94 µM
inactive: activity change, negative = cytotoxicity [1] -13.5% [at 19 µM] | activity, positive = activation [2] -8.3% [at 19 µM] | activity change [3] 0.23% [at 11.8 µM, hits give high values] | activation [4] -1.39% [at 15.8 µM] | activation [5] 0.367% [at 11.8 µM] | activation [6] -1.04% [at 13.5 µM] | activity change, negative = cytotoxicity [7] -1.69% [at 13.5 µM] | activity change, negative = cytotoxicity [8] 2.61% [at 13.5 µM] | activity change, negative = cytotoxicity [9] -8.91% [at 13.5 µM] | activation [17] -0.768% [at 13.5 µM] | activation [11] -9.57% [at 15.9 µM] | activation [13] 0.0294% [at 15.8 µM] | activation [14] 0.0795% [at 19 µM] | activity change, negative = inhibition [19] 0.603% [at 19 µM] | activation [15] -31% [at 19 µM] | activity change, negative = inhibition [16] -8.25% [at 18.9 µM]

CN1CCC(=C2c3ccccc3CC(=O)c3sccc32)CC1
inactive: Potency [1] | Potency [2] | Potency [3] | outcome [4] | outcome [5] | Potency [6] | Potency [7] | Potency [8] | Potency [9] | Potency [17] | Potency [14] | Potency [18] | Potency [19] | Potency [15] | Potency [16]

C#Cc1ccc(-c2ccccc2F)cc1
inactive: Potency [1] | Potency [2] | Potency [3] | outcome [4] | outcome [5] | Potency [6] | Potency [7] | Potency [8] | Potency [9] | Potency [17] | Potency [11] | Potency [12] | Potency [13] | Potency [14] | Potency [18] | Potency [19] | Potency [15] | Potency [16]

C=COCC1CCC(COC=C)CC1 (centres undefined)
inactive: Potency [1] | Potency [2] | Potency [3] | outcome [4] | outcome [5] | Potency [6] | Potency [7] | Potency [8] | Potency [9] | Potency [17] | Potency [10] | Potency [12] | Potency [13] | Potency [14] | Potency [18] | Potency [19] | Potency [15] | Potency [16]
